TROY signal inh: inhibitors of TROY-driven NF-kB signaling, primary screen, Q293 LMP1-TROYcd cells, NF-kB luciferase, uHTS; Q293 LMP1-TROYcd NF-kB luciferase reporter, 4 h; inhibition, % at 10 µM; actives 0.98% (n = 360,000);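 active means compounds whose plate-normalised and pattern-corrected inhibition of the luciferase reporter signal at the single screening dose is 50% or more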
HIF-2a block: HIF-2a reporter inhibitors, primary screen, luminescence, 786-0 RCC cells | inhibition, % at 18.8 µM | AID 624352, 2012 | actives 0.72% (n = 360,000) | 786-0 RCC cells HIF-2a reporter, luciferase luminescence, overnight;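 active means inhibition of the luminescence signal of 40% or more relative to plate controls, in a single-dose primary screen at 18.75 µM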
TRPM1 prom inh: inhibitors of MITF-dependent TRPM1 promoter reporter, primary screen, cell-based, SK-MEL-5, single point, luciferase. SK-MEL-5 TRPM1 promoter luciferase, 24 h. inhibition, % at 12.5 µM. actives 0.83% (n = 330,000);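 active means mean inhibition across replicates of 60% or more, whatever share of single replicates reaches that level; inconclusive means some that reach 60%, reason not given; inactive means mean inhibition across replicates below 60%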
LMP1 NFkB inh: EBV LMP1-driven NF-kappaB luciferase reporter inhibitors, primary screen, cell-based, luminescence, single point; actives 0.69% (n = 350,000); LMP1-induced NF-kappaB luciferase reporter cells; inhibition, % at 12.5 µM; AID 504558, 2011; in the data active means inhibition above about 41%; inconclusive means no clear call, values can overlap the other calls;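 further: 0% = neutral control wells and 100% = reference inhibitor control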
TWEAK Fn14 block: inhibitors of TWEAK-Fn14 signaling, primary screen, luciferase reporter cells, uHTS. TWEAK-stimulated Fn14 reporter cells, luciferase luminescence, 8 h. inhibition, % at 10 µM. actives 2% (n = 360,000). AID 1159606, 2016; in the data active means inhibition above about 50%
Peg3 promoter: Peg3 promoter-driven luciferase inhibitors, primary screen, cell-based, HeLa, luciferase luminescence. HeLa PEG-Prom luciferase reporter, overnight. inhibition, % at 20 µM. actives 1.7% (n = 360,000);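 active means inhibition of at least 50% at 20 µM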
* hit, by the source's call; ? = inconclusive; / = no result shown. Sampled rows, rich in hits. Any-hit rate of the full collection: about 4%.

SMILES	TROY signal inh	HIF-2a block	TRPM1 prom inh	LMP1 NFkB inh	TWEAK Fn14 block	Peg3 promoter
Cc1ccccc1N=Nc1ccc(O)c2ncccc12	-10.5	1.2	76.4*	43.6*	-56.6	21.5
S=C(NCC1CCCO1)N1CCN(c2cccc(Cl)c2)CC1 (stereo not given)	-10.7	8.4	-2.1	8.9	-28.5	0.0
Cc1cc(Nc2nc3ccccc3nc2Cl)n(-c2ccc([N+](=O)[O-])cc2)n1	43.1	26.9	10.6	6.1	30.3	53.3*
O=C(C=C1SCCS1)/C=C/c1ccco1	-17.6	-176.6	-10.3	85.8*	-7.5	-179.1
CC(C)C[C@H]1CN([C@@H](Cc2ccc(O)cc2)CN2CCC[C@H]2CN2C(=O)C(=O)NC[C@@H]2Cc2ccccc2)C(=O)C(=O)N1CC1CCCCCC1	6.8	-23.6	/	/	4.5	/
COCCN(C(=O)c1ccccc1F)c1nnc(-c2ccc(OC)cc2)s1	28.4	-152.9	-35.0	-2.9	-4.7	-123.7
COc1cc(/C=C2/SC(=O)NC2=O)ccc1Oc1ccc([N+](=O)[O-])cc1[N+](=O)[O-]	53.7*	-16.6	-1.7	2.8	55.6*	-3.8
O=C(N/N=C\c1c(O)ccc2ccccc12)c1ccc(O)cc1	1.1	-61.6	36.0	35.5	-2.1	39.0
O=[N+]([O-])c1ccc(/C=C/c2ccc3ccccc3n2)cc1	54.5*	-5.5	5.3	4.2	60.1*	-42.5
CCc1ccc2c(c1)C1(NN=C(c3ccc(C)cc3)S1)C(=O)N2 (stereo not given)	-23.8	89.3*	-1.1	39.6	-27.7	48.0
O=C1CS/C(=N\c2ccccn2)N1C1CCCCC1	8.8	-2.4	-8.5	3.1	53.3*	14.0
O=C(c1noc2c1CCCC2)N1CCCCC1	-3.4	-37.6	1.9	68.2*	-15.1	-13.5
c1ccc(-c2cn3nc(-c4ccccc4)c(-c4ccccc4)nc3n2)cc1	-16.6	-34.5	-29.3	4.2	-19.0	-13.7
CC(=O)Oc1cc2cccc(OC(C)=O)c(=O)c2c(OC(C)=O)c1OC(C)=O	34.5	15.5	20.8	7.3	84.5*	-0.8
CCc1nc2c(OCc3cc(Cl)cc(Cl)c3)cccn2c1N(C)C(=O)Nc1ccccc1OC	2.0	16.9	/	/	-7.9	31.8
COc1cccc(NC(=O)CCc2nc(-c3ccccc3F)no2)c1	-5.0	-52.4	-1.7	-4.8	17.1	-35.1
CCCCC(=O)/C=C/n1c(=S)oc2ccccc21	41.8	-43.3	11.6	-23.2	95.6*	100.6*
CC1(C(=O)Nc2ccc3c(c2)OCCO3)CCN1C(=O)c1cccc(F)c1 (stereo not given)	1.6	10.9	/	/	-15.2	3.2
O=C1/C(=N\S(=O)(=O)c2cccs2)C([n+]2ccccc2)=C([O-])c2ccccc21	83.3*	43.8*	104.2*	27.1	26.8	35.1
CC(=O)c1cccc(NC(=O)c2cnn3ccccc23)c1	-79.9	-299.8	/	-11.4	-6.5	-264.9
COc1cc(/C=N/Nc2snc(SC)c2C#N)cc(OC)c1OC	/	-48.2	5.2	-13.3	91.6*	-0.5
COc1cc(/C=C/C(=O)Nc2ccc(OC)c(S(=O)(=O)N3CCOCC3)c2)ccc1OC(F)F	56.7*	0.1	8.6	21.4	49.7	46.2
O=C(COC(=O)COc1ccc(Cl)cc1)NC1CCCCCC1	4.3	5.8	-7.0	-1.9	15.8	-2.4
O=C1NC[C@@H](CCCCN2CCN(CC3CCCCC3)C(=O)C2=O)N(CCC2CCCCC2)C1=O	10.5	0.7	/	/	-13.8	/
CN(CCCN1CCOCC1)Cc1cn(C)nc1-c1ccccc1F	-2.9	17.4	-1.9	-0.7	-8.5	11.0
SMILES	TROY signal inh	HIF-2a block	TRPM1 prom inh	LMP1 NFkB inh	TWEAK Fn14 block	Peg3 promoter
COc1ccc(-c2cc3c(=O)n(CC(=O)NCCCN4CCC(Cc5ccccc5)CC4)ncn3n2)cc1	10.0	-5.8	70.8*	15.9	40.6	96.0*
CCOc1ccc(CNc2ccc(N3CCCC3)cc2)cc1	39.6	-52.3	-4.3	9.1	55.2*	-7.9
CCCCC(=O)N(C)c1c(C)nc2ccc(C(=O)N3CCN(c4ccccc4)CC3)cn12	-4.4	2.0	/	/	-9.4	-8.0
CC1(C)COC(/C=C/c2ccc([N+](=O)[O-])cc2)=N1	-66.4	-77.0	5.4	8.7	62.0*	3.4
O=C(COC(=O)COc1ccc(Cl)cc1)Nc1ncc(Br)s1	-20.9	-13.4	-8.8	-5.4	1.8	-8.0
Cc1cccc(C(=O)Nc2ccc3c(c2)nc(C)n3C)c1	18.8	-64.9	2.4	12.4	59.2*	-127.7
COc1ccc(OC)c(-c2oc3ccccc3c(=O)c2O)c1	-9.5	2.3	-4.4	-7.4	-37.2	-7.9
CN1C2=CC=CC=CC2=[N+](C)C12C([N+](=O)[O-])=CC(=[N+]([O-])[O-])C=C2[N+](=O)[O-] (stereo not given)	-20.4	0.3	69.9*	-50.0	60.8*	30.0
CC(=O)n1c2c(c3ccccc31)OC(N)=C(C#N)C2c1ccc(C(C)C)cc1 (stereo not given)	79.1*	-159.7	4.6	-12.7	89.3*	-172.9
Cc1csc(NC(=O)c2ccc(C)c([N+](=O)[O-])c2)n1	16.8	-105.9	-6.6	-17.5	68.2*	-140.5
N#Cc1c(NC(=O)CSc2nc(N)cc(=O)[nH]2)sc2c1CCCCCC2	13.3	4.1	20.5	3.1	15.7	3.4
O=C(CNC(=O)c1ccc(F)cc1)N/N=C/c1cc(Br)ccc1OCc1ccccc1	8.9	-34.1	-9.8	-23.5	17.6	-6.9
O=C(CSc1nc2ccc([N+](=O)[O-])cc2[nH]1)NC1CCCCCC1	48.6	-3.6	6.9	-4.8	61.4*	31.1
Cn1c(C(=O)NC2CC2)cc2c(=O)n(C)c3ccccc3c21	-21.5	-63.4	-12.3	-2.5	-0.2	-8.3
NS(=O)(=O)c1ccc(Oc2ccc(S(N)(=O)=O)cc2)cc1	-15.6	10.6	9.2	5.6	1.2	8.2
O=C(NCCN1CCOCC1)c1ccc(Cl)c(S(=O)(=O)N2CCCCCC2)c1	/	16.0	16.3	9.3	66.0*	18.1
COc1ccc(/C=C(\C#N)C(=O)NC(C)c2ccccc2)cc1O (stereo not given)	-29.5	0.2	-9.0	11.2	2.5	-1.6
CN(C)S(=O)(=O)c1cccc(NC(=S)N/N=C/c2cc(Br)ccc2O)c1	21.9	-5.1	66.8*	49.4*	34.9	53.9*
